From PubChem BioAssay (NCATS) come the findings set out here.

Structures are written as SMILES. Results filed as inconclusive are left out. Entries that show only a call come without a potency. Calls of active or inactive are those of the source. The call rests on the fitted dose curve; in most records, active means well fitted inhibition curve with a large enough effect; inconclusive means small, poorly fitted or top-dose-only effect; inactive means flat fitted curve, though single readings scatter.
Potency means the concentration at half of the fitted maximal effect.

The subject of the first assay is PAD. The experiment in a line: qHTS profiling for inhibitors of Plasmodium falciparum proliferation (AID 504749). Further: nearly all actives have a fitted effect of over 60% in size. As to conditions: P. falciparum in erythrocytes, SYBR Green DNA, 72 h; series mostly up to 28.7 µM. A digest of the protocol:
(§1)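 SYBR Green fluorescence of parasite DNA, read after lysis and overnight dark incubation, measured growth over 72 h in erythrocyte culture at 0.3% parasitemia and 2.5% hematocrit. Data normalised to DMSO and 0.29 uM artemisinin, with plate-drift correction.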
Turning to `C=CCc1ccc(O)c(OC)c1`, the Potency result was “inactive”.

Consider `CNCCC(Oc1ccccc1C)c1ccccc1` (stereo unspecified), for which the Potency entry is “inactive”.

Regarding `CN(C(=O)CN(CCO)CC(=O)N(C)C(C)(C)Cc1ccccc1)C(C)(C)Cc1ccccc1`, the Potency result was “inactive”.

Turning to `O=C1OC(c2ccc(O)cc2)(c2ccc(O)cc2)c2ccccc21`, the Potency result is “inactive”.

On to `C#C[C@]1(O)CC[C@H]2[C@@H]3CCc4cc(OC5CCCC5)ccc4[C@H]3CC[C@@]21C`, for which the Potency result was “inactive”.

On to `O=S1(=O)c2cccc3cccc(c23)N1CCCN1CCN(c2ccc(F)cc2)CC1`, for which the Potency result is “inactive”.

Consider `CCOc1ccc(Cc2nccc3cc(OCC)c(OCC)cc23)cc1OCC`, for which the Potency result is “inactive”.

For `c1ccc(OCc2ccc(CCCN3CCOCC3)cc2)cc1`, the Potency result is “inactive”.

On to `CN1CCC(=C2c3ccccc3Sc3ccccc32)CC1`, for which the Potency is 12.6 µM (active).

For the compound `C[C@@H](CN(C)C)CN1c2ccccc2Sc2ccccc21`, the Potency entry was “inactive”.

With `CCCCCCCCCCCCCCCC[N+](C)(C)CCN(Cc1ccc(OC)cc1)c1ncccn1`, the Potency result was “inactive”.

Take `CN1C2CCC1CC(OC(=O)c1c[nH]c3ccccc13)C2` (stereo unspecified): the Potency result was “inactive”.

Consider `CC/C(=C(/CC)c1ccc(O)cc1)c1ccc(O)cc1`, for which the Potency entry is “inactive”.

Consider `CC[N+](CC)(CCNC(=O)C(=O)NCC[N+](CC)(CC)Cc1ccccc1Cl)Cc1ccccc1Cl`, for which the Potency was 2.82 µM (active).

As for `O=C(CCN1CCC(c2ccccc2)C1)c1ccc2c(c1)OCCO2` (stereo unspecified), the Potency entry is “inactive”.

In the case of `Cc1ccc(O)c2ncccc12`, the Potency result was “inactive”.

For the compound `CCN(CCCc1ccccc1)CCCc1ccccc1`, the Potency result is “inactive”.

For `Cc1cc(N)c2cc(NC(=O)Nc3ccc4nc(C)cc(N)c4c3)ccc2n1`, the Potency is 12.6 µM (active).

For the compound `CC(=O)c1ccc2c(c1)N(CCCN1CCC(CCO)CC1)c1ccccc1S2`, the Potency result is “inactive”.

For `CCN(CC)CCNC(=O)COc1ccc(Cl)cc1`, the Potency was 11.2 µM (active).

As to `CC(=O)Nc1c(I)cc(I)c(C(=O)O)c1I`, the Potency result is “inactive”.

For `COc1cc2c(cc1OC)C(C(C(=O)N(CCc1ccc(OC)c(OC)c1OC)CCc1ccc(OC)c(OC)c1OC)c1ccccc1)=NCC2` (stereo unspecified), the Potency is 1 µM (active).

Regarding `O=C1[C@H]2CCCC[C@H]2C(=O)N1CCCCN1CCN(c2nsc3ccccc23)CC1`, the Potency result was “inactive”.

For `C[C@@H]1CN(CCCn2c3ccccc3c3ccccc32)C[C@H](C)N1`, the Potency is 1.78 µM (active).

For the next assay, the system named is PC15. The assay is described as above. As to conditions: P. falciparum in erythrocytes, SYBR Green DNA, 72 h; series mostly up to 28.7 µM. The gist of the method: as §1
For the compound `CCCCc1nc(Cl)c(CO)n1Cc1ccc(-c2ccccc2-c2nn[nH]n2)cc1`, the Potency result was “inactive”.

As for `C=CCc1ccc(O)c(OC)c1`, the Potency entry is “inactive”.

Take `CN(C(=O)CN(CCO)CC(=O)N(C)C(C)(C)Cc1ccccc1)C(C)(C)Cc1ccccc1`: the Potency entry is “inactive”.

With `O=C1OC(c2ccc(O)cc2)(c2ccc(O)cc2)c2ccccc21`, the Potency entry was “inactive”.

On to `C#C[C@]1(O)CC[C@H]2[C@@H]3CCc4cc(OC5CCCC5)ccc4[C@H]3CC[C@@]21C`, for which the Potency entry was “inactive”.

For `O=S1(=O)c2cccc3cccc(c23)N1CCCN1CCN(c2ccc(F)cc2)CC1`, the Potency entry is “inactive”.

For `CCOc1ccc(Cc2nccc3cc(OCC)c(OCC)cc23)cc1OCC`, the Potency entry was “inactive”.

As for `c1ccc(OCc2ccc(CCCN3CCOCC3)cc2)cc1`, the Potency result is “inactive”.

In the case of `C[C@@H](CN(C)C)CN1c2ccccc2Sc2ccccc21`, the Potency entry was “inactive”.

For `CC(C)=CCC1C(=O)N(c2ccccc2)N(c2ccccc2)C1=O`, the Potency entry is “inactive”.

Take `O=C(N/N=C/c1ccccc1O)c1ccncc1`: the Potency result is “inactive”.

As for `Cc1cccc(C)c1NC(=O)CN1CCN(CCCC(c2ccc(F)cc2)c2ccc(F)cc2)CC1`, the Potency entry is “inactive”.

Turning to `O=C(CCN1CCC(c2ccccc2)C1)c1ccc2c(c1)OCCO2` (stereo unspecified), the Potency result was “inactive”.

In the case of `Cc1ccc(O)c2ncccc12`, the Potency entry was “inactive”.

For the compound `CCOC(=O)/C=C(C)/C=C/C=C(C)/C=C/c1c(C)cc(OC)c(C)c1C`, the Potency result is “inactive”.

On to `CCN(CCCc1ccccc1)CCCc1ccccc1`, for which the Potency result was “inactive”.

Take `C[C@@H]1C[C@H]2[C@@H]3CCC4=CC(=O)C=C[C@]4(C)[C@@]3(F)[C@@H](O)C[C@]2(C)[C@H]1C(=O)CO`: the Potency result is “inactive”.

In the case of `CC(=O)c1ccc2c(c1)N(CCCN1CCC(CCO)CC1)c1ccccc1S2`, the Potency entry was “inactive”.

With `CCN(CC)CCNC(=O)COc1ccc(Cl)cc1`, the Potency entry was “inactive”.

For the compound `Oc1c(I)cc(Cl)c2cccnc12`, the Potency result was “inactive”.

`OCc1ccccc1O`: the Potency result was “inactive”.

As for `CC(=O)Nc1c(I)cc(I)c(C(=O)O)c1I`, the Potency result was “inactive”.

Take `COc1cc2c(cc1OC)C(C(C(=O)N(CCc1ccc(OC)c(OC)c1OC)CCc1ccc(OC)c(OC)c1OC)c1ccccc1)=NCC2` (stereo unspecified): the Potency is 2.51 µM (active).

The subject of the next assay is PC26. The description is as above. The following applies: P. falciparum in erythrocytes, SYBR Green DNA, 72 h; series mostly up to 28.7 µM. The gist of the method:
as §1
For the compound `CCCCCCCCCCCCCCNCCO`, the Potency entry was “inactive”.

Take `C=CCc1ccc(O)c(OC)c1`: the Potency entry was “inactive”.

Consider `CN(C(=O)CN(CCO)CC(=O)N(C)C(C)(C)Cc1ccccc1)C(C)(C)Cc1ccccc1`, for which the Potency entry is “inactive”.

Turning to `O=C1OC(c2ccc(O)cc2)(c2ccc(O)cc2)c2ccccc21`, the Potency result is “inactive”.

Regarding `C#C[C@]1(O)CC[C@H]2[C@@H]3CCc4cc(OC5CCCC5)ccc4[C@H]3CC[C@@]21C`, the Potency result is “inactive”.

On to `CCCCCCCCCCCCCCCC[N+](C)(C)CCN(Cc1ccc(OC)cc1)c1ncccn1`, for which the Potency entry is “inactive”.

With `CC/C(=C(/CC)c1ccc(O)cc1)c1ccc(O)cc1`, the Potency result is “inactive”.

For the compound `O=C(CCN1CCC(c2ccccc2)C1)c1ccc2c(c1)OCCO2` (stereo unspecified), the Potency result was “inactive”.

With `Cc1ccc(O)c2ncccc12`, the Potency result was “inactive”.

Take `CCN(CCCc1ccccc1)CCCc1ccccc1`: the Potency result is “inactive”.

For `Oc1c(I)cc(Cl)c2cccnc12`, the Potency entry is “inactive”.

For `OCc1ccccc1O`, the Potency entry is “inactive”.

Regarding `CC(=O)Nc1c(I)cc(I)c(C(=O)O)c1I`, the Potency entry was “inactive”.

In the case of `COc1cc2c(cc1OC)C(C(C(=O)N(CCc1ccc(OC)c(OC)c1OC)CCc1ccc(OC)c(OC)c1OC)c1ccccc1)=NCC2` (stereo unspecified), the Potency is 4.78 µM (active).
